Experimental data taken from PubChem BioAssay AID651956 (Broad Institute, 2012).
Measured potencies and affinities stand elsewhere. Results filed as inconclusive are left out. Active and inactive are the calls of the source.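 How the source made its calls: active means in every test run, a fitted half-maximal concentration for signal decrease at or below twice the highest tested concentration; inconclusive means runs disagree, flat 30 to 70% decrease, or poor fit; inactive means the rest.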

assay: activation of miR-122 Renilla sensor silencing – cell-based, Huh7 psiCHECK-miR122, Renilla luciferase, cherry-picked, dose response (AID 651956); settings: Huh7 psiCHECK-miR122 Renilla luciferase reporter, 48 h; series mostly up to 35 µM

Row | Compound | outcome
1 | O=C(CSc1nc2ccccc2s1)N1CCOCC1 | inactive
2 | C/C=C/c1ccc([C@@H]2[C@@H](CN(C(=O)COC)C(C)C)N(C(C)=O)[C@H]2CO)cc1 | inactive
3 | COc1ccc(C#Cc2ccc3c(c2)O[C@@H](CN(C)C(=O)CN2CCOCC2)[C@@H](C)CN([C@H](C)CO)S3(=O)=O)cc1 | inactive
